In PubChem BioAssay:
Several values for one entry are separate records, joined by “and”; a condition that tells them apart may be missing. Identical values can stand only once. Activity calls are given as the source filed them. Unless noted, no rule for the calls is given here.

Key:
[1] = P. berghei load reduction in hepatocytes – cell-based, HepG2, luciferase luminescence, HepG2 viability, primary screen (AID 624349; in the data active = parasite load remaining mostly below about 12%, no sharp cut-off; inactive = mostly above about 10%;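 also: 100% = mean of DMSO negative control wells on the same plate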); conditions: P. berghei liver stage in HepG2, luciferase luminescence, concentration not given here; parasite load remaining: stronger effect = lower value; viability: measured here: HepG2 viability without parasites
[2] = system: Neuropilin-2 / VEGF-C interaction (human); experiment: small molecules blocking Neuropilin-2/VEGF-C interaction – biochemical, microplate binding format, z-score (AID 743281); conditions: microplate NRP2/VEGF-C binding assay; stronger effect = lower value
[3] = Wnt pathway potentiators raising nuclear beta-catenin – imaging, WNT3A-conditioned medium, mouse C2C12, NPC library, primary screen (AID 1117326; in the data active = nuclear beta-catenin stimulation mostly above about 4.2%, no sharp cut-off; inactive = mostly below about 10%); conditions: stronger effect = higher value
[4] = stimulators of insulin release from INS-1E, primary screen, cell-based, 5 mM glucose, NPC library (AID 1117329;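 active = compound raises insulin release from rat beta cells at 5 mM glucose, no numeric limit stated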); conditions: rat INS-1E insulin secretion, at 10 µM, stronger effect = higher value
[5] = growth inhibition of GSK3B-pretreated HCT116 cells – cell-based, CellTiter-Glo, 0.2 to 20 µM (AID 1117336;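 active = compounds lowering colon cancer cell viability after pretreatment blocking the GSK3B kinase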); conditions: HCT116 viability after GSK3B inhibitor, at 20 µM, stronger effect = higher value
[6] = inhibition of endothelial tube formation, primary screen, imaging, VEGF stimulated, CD31 staining, tube area, NPC library (AID 1117340;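 active = compound that reduces growth-factor-driven endothelial tube area in a mixed cell culture, no cutoff stated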); conditions: VEGF-stimulated ADSC/ECFC co-culture, at 10 µM, stronger effect = higher value
[7] = GLP1 release stimulators, primary, NCI-H716, NPC library (AID 1117341;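 active = compound raises GLP1 secretion from the human gut endocrine cells, with no numeric limit stated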); conditions: NCI-H716 cells, at 10 µM, stronger effect = higher value
[8] = HCT116 colon cancer cell growth inhibition, primary screen, CellTiter-Glo luminescence, NPC library (AID 1117342;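 active = compounds that lower survival of HCT116 colon cancer cells in the luminescence readout, no numeric limit stated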); conditions: at 20 µM (top of the series)
[9] = reduced SW480 viability measured with CellTiter-Glo, NPC library, primary (AID 1117343;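 active = compounds that lower viability of the colon cancer cells in the luminescence readout, with no numeric limit stated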); conditions: CellTiter-Glo luminescence; at 20 µM (top of the series)
[10] = NPC library primary testing for decreased DLD-1 cell viability via CellTiter-Glo (AID 1117346;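 active = compounds that lower survival of DLD-1 colon cancer cells in the luminescence readout, no cutoff given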); conditions: DLD-1 viability, CellTiter-Glo luminescence; at 20 µM (top of the series)
[11] = system: Hepatitis C virus NS3 helicase; experiment: blockers of NS3h binding to ssDNA – biochemical, fluorescence polarization, LOPAC1280 library, primary screen (AID 687035; in the data active = inhibition above about 37%); conditions: Purified HCV NS3 helicase, Cy5-dT15 ssDNA binding fluorescence polarization; stronger effect = higher value; concentration not given here
[12] = compounds altering Cy5-DNA-NS3h complex signal – biochemical, LOPAC1280, artefact control for HCV NS3 helicase inhibitor project (AID 687037); conditions: Cy5-DNA-NS3h complex fluorescence interference counterscreen
[13] = signal quenchers or enhancers, Cy5 substrate/SSB – biochemical, NIH Clinical Collection, E. coli SSB, artefact control for HCV NS3 helicase inhibitor project (AID 743268); conditions: Cy5-oligo bound E. coli SSB, fluorescence interference
[14] = system: Hepatitis C virus NS3 helicase; experiment: blockers of NS3h binding to DNA – biochemical, fluorescence polarization, NIH Clinical Collection, primary screen (AID 743270); conditions: NS3 helicase binding to Cy5-dT15 DNA, stronger effect = higher value, concentration not given here
[15] = target: Single-stranded DNA-binding protein (Escherichia coli (strain K12)) (UniProt P0AGE0); experiment: SSB-ssDNA binding inhibitors – biochemical, fluorescence polarization, NIH Clinical Collection, counter-screen for HCV NS3 helicase inhibitor project (AID 743271; in the data active = inhibition above about 28%); conditions: E. coli SSB-DNA binding, stronger effect = higher value, concentration not given here
[16] = compounds distorting NS3 helicase fluorescence signal – biochemical, NIH Clinical Collection, artefact control for HCV NS3 helicase inhibitor project (AID 743272); conditions: fluorescence interference counterscreen, HCV NS3 helicase assay; stronger effect = lower value;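 also: HCV NS3 helicase with a Cy5 labelled single stranded DNA probe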

Row | Structure (SMILES) | parasite load remaining [1] | viability [1] | z-score [2] | nuclear beta-catenin stimulation ([3]; at 10 µM) | nuclear beta-catenin stimulation ([3]; stimulation, at 2 µM) | insulin secretion stimulation [4] | viability decrease [5] | tube area decrease [6] | GLP1 secretion stimulation [7] | inhibition of viability [8] | viability decrease (inhibition) [9] | viability decrease (inhibition) [10] | inhibition [11] | fluorescence ratio (interference) [12] | fluorescence ratio [13] | inhibition [14] | inhibition [15] | fluorescence ratio [16]
1 | CCc1c2c(nc3ccc(OC(=O)N4CCC(N5CCCCC5)CC4)cc13)-c1cc3c(c(=O)n1C2)COC(=O)[C@]3(O)CC | 136% (inactive) and 106% (inactive) | 95.2% and 90.6% | -0.00941 (inactive) | 11.6% (inactive) | 1.5% | -1.1% (inactive) | 67.4% (active) | 97.9% (active) | 24% (active) | 50.8% (active) | 21.7% (inactive) | 8.7% (inactive) |  |  |  |  |  | 
2 | CN(CCOc1ccc(NS(C)(=O)=O)cc1)CCc1ccc(NS(C)(=O)=O)cc1 | 94% (inactive) and 61.2% (inactive) | 70% and 214% | -1.11 (inactive) | -0.7% (inactive) | 1.6% | 1.25% (inactive) | 12.3% (inactive) | 3.3% (active) | 0.3% (inactive) | 11.9% (inactive) | 13% (inactive) | -6.9% (inactive) |  |  |  |  |  | 
3 | COc1ccccc1OCC(O)CN1CCN(CC(=O)Nc2c(C)cccc2C)CC1 (configuration not stated) |  |  | 0.514 (inactive) | 2.5% (inactive) | 1.4% | 0.8% (inactive) | -14.5% (inactive) | 0.2% (inactive) | 2.2% (inactive) | 9.23% (inactive) | -16.2% (inactive) | -14.6% (inactive) | -7% (inactive) | 0.9 (inactive) | 1.02 (inactive) | -3.56% (inactive) | -4.72% (inactive) | 0.9 (inactive)
4 | Cc1nc2n(c(=O)c1CCN1CCC(c3noc4cc(F)ccc34)CC1)CCCC2 | 83.8% (inactive) and 28.6% (inactive) and 49.1% (inactive) | 76.9% and 60.3% and 97.5% | -1.5 (inactive) | 4.2% (inactive) | 4.4% | 2.5% (inactive) | 5.9% (inactive) | 24.9% (inactive) | 2.3% (inactive) | 24.2% (inactive) | 41.5% (inactive) | 10.7% (inactive) |  |  | 1.05 (inactive) | 3.56% (inactive) | 2.21% (inactive) | 1.02 (inactive)
5 | COc1cc2nc(N3CCN(C(=O)C4CCCO4)CC3)nc(N)c2cc1OC (configuration not stated) |  |  | -0.533 (inactive) | 0.8% (inactive) | 1.4% | 0.35% (inactive) | 7.5% (inactive) | 9.3% (inactive) | 1.3% (inactive) | -9.1% (inactive) | -2.8% (inactive) | 5.5% (inactive) | -3% (inactive) | 1 (inactive) | 0.99 (inactive) and 1.03 (inactive) | 0.4% (inactive) and -6.82% (inactive) | -3.18% (inactive) and 1.05% (inactive) | 0.95 (inactive) and 1.02 (inactive)
